Results filed as inconclusive are left out. A call without a number means that no potency is given here. Active and inactive are the calls of the source. Calls come from the whole dose curve; as a rule, active = well fitted cell-killing curve with a large enough effect in the repeat runs; inconclusive = weak or mixed curves, or effect the other way; inactive = flat fitted curve, though single readings scatter.
Potency is the fitted concentration of half-maximal effect.

This assay in a line: cAMP Responsive Elements (CRE) small molecule agonists, cell-based qHTS assay: qHTS cell viability counter screen (AID 2060914). Note: nearly all actives have a fitted effect of over 50% in size. The note with it: CRE-bla HEK293T viability, CellTiter-Glo luminescence, 5 h; series mostly up to 92.4 µM. The gist of the method:
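In the same wells as the reporter read, viability of CRE-bla HEK 293T cells was quantified by CellTiter-Glo luminescence after a 3 h compound exposure.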
(In general: Quantitative high-throughput screening tests each substance at several concentrations.)
Regarding `CCC(CC)(CNC(=O)CCCO)c1cccc(OC)c1`, the Potency result is “inactive”. In the case of `Nc1ccc(Cl)cc1N` it was “inactive”; in that of `N#Cc1cc(Br)c(O)c(Br)c1`, “inactive”; in that of `C(=NC1CCCCC1)=NC1CCCCC1`, “inactive”. The same measure for `COP(=O)(NC(C)=O)SC` (configuration not stated): “inactive”. In the case of `CCC(C)c1cccc(C(C)CC)c1O` (configuration not stated) it was “inactive”; in that of `C[C@]12CC[C@H]3[C@@H](CCC4=CC(=O)CC[C@@H]43)[C@@H]1CC[C@@H]2OC(=O)CCc1ccco1`, “inactive”.

For `Oc1cc(Cl)c(Cl)c(Cl)c1Cl`, the Potency result is “inactive”. In the case of `S=c1[nH]c2ccccc2[nH]1` it was “inactive”; in that of `C[C@]12Cc3nonc3C[C@@H]1CC[C@@H]1[C@@H]2CC[C@@]2(C)[C@H]1CC[C@]2(C)O`, 29.8 µM (active). In the case of `O.O.O.O.O.O.O=S(=O)([O-])[O-].[Ni+2]` it was “inactive”; in that of `NP(N)(=O)NC(=O)c1ccc(F)cc1`, “inactive”.

The record behind these values is PubChem BioAssay (Tox21).
